Shown are actives, neighbours in structure and some others; about 2.7% of the full set was active somewhere.
12-LOX inh – blocks human arachidonate 12S-lipoxygenase; P18054; purified 12hLO, xylenol orange hydroperoxide absorbance; Potency, µM (series often up to 108 µM), for inactives: at the highest dose activity change, negative = inhibition, actives largely listed as inhibitors; actives 1.1% (n = 580,000); AID 1671190; also: potency is read from the fitted curve at half-maximal effect; % is scaled to controls: 0 for no effect and ±100 for the full control effect
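Purified human 12hLO at 150 nM in 25 mM Hepes, 0.01% Triton X-100, pH 7.0, preincubated 15 min at room temperature with compound. Reaction started with 40 uM arachidonic acid, 30 min at room temperature. Hydroperoxide measured by Fe-xylenol orange, 573/405 nm absorbance ratio.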
mIDH1 inhibitor – blocks human mutant IDH1 R132H enzyme. O75874. IDH1-R132H enzyme, NADPH consumption, diaphorase/resazurin fluorescence. Potency, µM (doses to about 76.6 µM), for inactives: at the top dose activity change, negative = inhibition, most hits filed as inhibitors. actives 0.093% (n = 390,000); also: potency is read from the fitted curve at half-maximal effect; % is scaled to controls: 0 for no effect and ±100 for the full control effect; nearly all actives have a fitted effect of over 65% in size
Target sequence (O75874 whole entry R132H, stated change not applied): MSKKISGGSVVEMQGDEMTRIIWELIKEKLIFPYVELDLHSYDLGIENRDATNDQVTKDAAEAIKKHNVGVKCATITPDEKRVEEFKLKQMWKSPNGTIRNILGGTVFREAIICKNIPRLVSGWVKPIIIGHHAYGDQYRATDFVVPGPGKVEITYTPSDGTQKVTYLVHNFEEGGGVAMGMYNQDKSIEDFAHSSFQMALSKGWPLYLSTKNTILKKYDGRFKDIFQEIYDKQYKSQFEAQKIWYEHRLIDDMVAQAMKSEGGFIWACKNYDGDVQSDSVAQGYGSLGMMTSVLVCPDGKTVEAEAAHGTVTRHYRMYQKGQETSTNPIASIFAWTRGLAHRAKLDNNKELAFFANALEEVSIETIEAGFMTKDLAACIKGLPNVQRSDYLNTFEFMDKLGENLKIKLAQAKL
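IDH1-R132H (0.5 ug/mL) preincubated 30 min with compound, then NADPH (0.016 mM) and alpha-KG (2 mM) added; 80 min at RT, pH 7.5. Remaining NADPH coupled via diaphorase/resazurin to fluorescence (540/590 nm); concentration-response curves normalized to no-enzyme control.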
A549 tox – kills or reduces viability of A549 cells in Nrf2 counter-screen | A549 ARE-Fluc cells, CellTiter-Fluor viability, 18-24 h | Potency, µM (doses to about 46 µM), without a hit: top-dose activity change, negative = cytotoxicity, hits mostly inhibitors | actives 0.16% (n = 390,000) | AID 504648; also: potency is read from the fitted curve at half-maximal effect; % is scaled to controls: 0 for no effect and ±100 for the full control effect
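Cytotoxicity counterscreen: CellTiter-Fluor fluorescence was measured in A549 ARE_Fluc cells after 18-24 h of compound exposure in a concentration series. The subsequent BugLite luminescent read reports ARE-luciferase activity.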
Nrf2 block – blocks Nrf2 signaling; A549 ARE-Fluc reporter, luciferase luminescence, 18-24 h; Potency, µM (doses to about 46 µM), inactives show top-dose activity change, negative = inhibition, most hits filed as inhibitors; actives 2.1% (n = 360,000); AID 504444; also: potency is read from the fitted curve at half-maximal effect; % is scaled to controls: 0 for no effect and ±100 for the full control effect; nearly all actives have a fitted effect of over 60% in size
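A549 ARE_Fluc cells, 5000/well, 5% FBS OPTI-MEM; compounds in dose-response, 18-24 h at 37 °C/5% CO2; CellTiter-Fluor viability read (Ex 405/Em 525), then BugLite luciferase luminescence = Nrf2 activity.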
Nrf2 activator – activators of Nrf2 (ARE) signaling | AREc32 ARE-luciferase reporter (MCF7-derived line), luminescence, 24 h | Potency, µM (series often up to 46.1 µM), inactives show at the highest dose activation, usual class: activators | actives 0.31% (n = 410,000); also: potency is read from the fitted curve at half-maximal effect; % of control where 0% means no effect; nearly all actives have a fitted effect of over 65% in size
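Reporter line AREc32 (ARE-Fluc), seeded overnight in OPTI-MEM with 5% FBS; compound pin-transferred, 24 hr at 37 deg C, 5% CO2; luminescent read-out.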
LDHA block – blocks human lactate dehydrogenase A. actives 0.15% (n = 480,000). P00338. activity change, % (values are at about 110 or 230 µM). AID 1347041. purified LDHA, NADH/diaphorase-resazurin fluorescence; hits give low values; in the data active = activity change below about -30%; inconclusive = mostly about -25% to -30%;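 also: plate controls were DMSO wells for no effect and wells without enzyme for full effect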
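Human LDH5 at 2 nM final in Tris HCl pH 7.4 with 0.06 mM NADH and 0.2 mM pyruvate, reacted 5 minutes at room temperature. Remaining NADH coupled via diaphorase/resazurin; resorufin fluorescence read at 0 and 20 minutes, normalized to enzyme-free and DMSO wells.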
* = called active by the depositor; u = inconclusive; x = no result given; ! = a repeat was not active; [ ] = dose if it differs, or a comment. Unless noted, calls follow the shape of the dose curve; as a rule, active = well fitted curve in the direction sought with a large enough effect; inconclusive = small, poorly fitted or top-dose-only effect, or another doubt; inactive = no such curve, though single readings can be large; an effect the other way counts as inactive or inconclusive.

SMILES	12-LOX inh	mIDH1 inhibitor	A549 tox	Nrf2 block	Nrf2 activator	LDHA block
Cc1nc(SCC(=O)NCC2COc3ccccc3O2)c2c(C)c(C)sc2n1 (stereo not drawn)	10%	-9%	1%	21µM*	0%	-5
COc1ccc(C(=O)NCCc2ccc(Cl)cc2)cc1S(=O)(=O)N1CCCCC1C (stereo not drawn)	2%	-10%	-7%	16µM*	0%	-2
NS(=O)(=O)c1ccc(N=Nc2c(-c3ccccc3)[nH]n(-c3nc(-c4ccccc4)cs3)c2=O)cc1	2%	4%	u	4.6µM*	2%	-6
COc1ccc(N/C=C2\CCOC2=O)cc1	-16%	7%	9%	-20%	2%	2
CN(C)c1nccnc1OC1CCN(C(=O)NCCc2ccccc2)C1 (stereo not drawn)	24%	x	x	x	x	x
O=C(Cc1ccc(Cl)cc1)N1CCC2(CC1)NC(=O)N(c1ccc(F)cc1)N2	2.5µM*	x	x	x	x	x
c1ccc(-n2ncc3c2ncn2nc(-c4ccco4)nc32)cc1	4%	0%	-7%	u	10µM*	-10
Cc1ccc(Nc2nc(C(=O)NCc3ccco3)cs2)cc1	-23%	1%	x	9.2µM*	14%	1
CCn1c(SCCOc2ccc(OC)cc2)nnc1C(CO)NC(=O)c1ccc(OC)cc1 (stereo not drawn)	0%	-2%	-15%	-12%	0%	1
CCC(C)(C)c1ccc(Oc2ccc(N)cc2)cc1	-18%	5%	-20%	5.8µM*	-2%	-4
Cc1ccc2oc(=O)c(/C=C(\O)c3ccco3)nc2c1	6%	3%	-2%	u	u	7
CCCCn1nc(C(=O)NCc2ccccn2)c2ccccc2c1=O	20%	x	x	x	x	-2
O=C(c1ccccc1)c1cc(Cl)ccc1N1C(=O)C=CC1=O	7.9µM*	-5%	0%	u	3%	0
Cc1cccc(C(=O)Nc2ccnc(-c3cccnc3)n2)c1	0%	13%	-2%	u	0%	-3
C/C(=N\NC(N)=S)c1ccc2c(c1)OCCO2	u	2%	-10%	19%	4%	-5
Cc1ccc(C(=O)Nc2ccc(S(=O)(=O)NCc3ccco3)cc2)cc1	-11%	8%	-2%	14%	4%	-8
COc1cccc(Oc2c(C)oc3cc(OCc4ccccc4F)ccc3c2=O)c1	-1%	x	x	x	x	14
CC(C)(C)OC(=O)N1CCN(c2ccc(CNC(=O)c3ccc(Cl)cc3)cc2)CC1	-10%	-4%	-27%	10µM*	-1%	0
CN(C(=O)c1ccco1)c1nnc(-c2ccc(F)cc2)s1	15%	12%	0%	3%	7.1µM*	-13
Cc1ccc(N/N=C/c2cccc(/C=N/Nc3ccc(C)c(Cl)c3)c2)cc1Cl	u	x	x	x	x	1
CNc1nc(Nc2ccc(C)c(Cl)c2)c2cnn(C)c2n1	u	29µM*	-14%	u	5%	-6
COc1ccc(C2C(C(C)=O)=C(O)C(=O)N2c2nccs2)cc1OC (stereo not drawn)	-34%	2%	-1%	12%	0%	-1
Cc1ccc(N2C(=O)/C(=C/c3cccnc3)SC2=S)cc1	3%	0%	0%	0%	0%	-5
CCCCS(=O)(=O)c1oc(-c2ccc(F)cc2)nc1S(=O)(=O)c1ccccc1	-3%	14%	u	21µM*	u	-4
COc1cc(C(=O)Nc2nc(-c3ccc(Cl)cc3)c(C)s2)ccc1OCC(=O)Nc1ccc(F)cc1	-19%	0%	u	21µM*	0%[9.22 µM]	0
SMILES	12-LOX inh	mIDH1 inhibitor	A549 tox	Nrf2 block	Nrf2 activator	LDHA block
O=C(CCCN1C(=O)/C(=C/c2ccc3c(c2)OCO3)SC1=S)Nc1cccc(C(=O)O)c1	x	-7%	6%	10µM*	0%	0
COc1ccc(/C=C/C(=O)NCC(C)C)cc1	21%	x	x	x	x	0
Cc1cccc(N2CCN(C(=O)C3CCN(c4ncnc5c4nc4n5CCCCC4)CC3)CC2C)c1 (stereo not drawn)	-26%	0%	u	18µM*	-3%	1
NNCCc1ccccc1	5.4µM*!	-14%	5%	u	6%	-11
O=C(NC1CCCC1)c1cc(-c2ccccc2O)on1	-17%	-4%	0%	6%	5%	-11
O=C(O)c1ccc(-n2cc(-c3cc4ccccc4oc3=O)[nH]c2=S)cc1	32µM*	2%	-3%	u	0%	-2
Cc1cc(NC(=O)NCC(c2ccco2)N(C)C)no1 (stereo not drawn)	9%	x	x	x	x	3
CCOCC(=O)Nc1ccc2c(c1)OCCO2	0%	-1%	-9%	12%	1%	1
COc1ccc(Cc2nc(C(=O)Nc3ccccc3)cs2)cc1	27%	1%	2%	-28%	5%	-3
CCCc1cc(=O)oc2cc(OS(=O)(=O)c3cc(Br)ccc3OCC)ccc12	-17%	x	x	x	x	6
O=C(Nc1nc(-c2ccccc2)cs1)c1ccccc1NS(=O)(=O)c1ccc(F)cc1	u	-7%	u	6.5µM*	11%	-10
Cc1noc(NS(=O)(=O)c2ccc(NC(=O)c3nn(-c4ccc(F)cc4)ccc3=O)cc2)c1C	-21%	0%	0%	2%	0%	-9
CC(C)Nc1nc(NC(N)=S)nc(NC(C)(C)C)n1	45µM*	-3%	5%	-15%	2%	-15
CS(=O)(=O)c1ccc(C(=O)OCC(=O)NC23CC4CC(CC(C4)C2)C3)cc1[N+](=O)[O-]	-14%	32µM*	-8%	-4%	14%	-10
Cc1ccc([N+](=O)[O-])cc1N=Nc1c(-c2ccc([N+](=O)[O-])cc2)[nH]n(C(N)=S)c1=O	x	-9%	u	u	8%	-9
COc1cccc(OCCn2cc(C(=O)c3ccco3)c3ccccc32)c1	2%	4%	-9%	u	2%	-2
O=c1sc2ccccc2c(=O)n1Cc1ccccc1F	0%	-3%	1%	24%	0%	-1
CN(Cc1ccccc1)c1ccc(C(CC(N)=O)NC(=O)c2ccccc2)cc1[N+](=O)[O-] (stereo not drawn)	-9%	-4%	u	10µM*	0%	1
COc1cccc(NC(=O)c2ccncc2)c1	49%	5%	-10%	8%	0%	-2
COc1cccc(C(=O)Oc2ccc(C)c(C)c2)c1	2%	x	x	x	x	3
CCN(CC)CCCNc1oc(-c2cccc(C)c2)nc1C#N	u	x	x	x	x	12
Fc1ccc(N/N=C2/CCSc3sccc32)c(F)c1	35µM*	2%	1%	21%	u	-2
Brc1ccc2nc(-c3ccco3)c(Cc3ccsc3)n2c1	-113%	x	x	x	u	0
CCOc1ccccc1C(=O)Nc1ccc(OC)c2ncccc12	u	x	x	x	x	22
CC(C)NC(=S)N/N=C1\CCCCc2ccccc21	40µM*	-4%	u	9%	6%	0

Compound activity (PubChem BioAssay)
